The record followed here is PubChem BioAssay AID372 (MTDP, 2006).

Among all 100,000 compounds or so, about 770 (0.77%) were called active. The entries come from a sample that favours actives as a whole. Values without a mark were called inactive. Rule as the data show it: active = inhibition above about 50%; inactive = the rest.

In this assay the target is Gag-Pol polyprotein (Human immunodeficiency virus type 1 group M subtype B (isolate HXB2)) (UniProt P04585). Briefly: RNase H inhibition, HIV 1 Gag Pol polyprotein, FRET biochemical assay, screening (AID 372). The note with it: HIV-1 RT RNase H, FRET RNA/DNA substrate fluorescence; at 10 µM; active compounds read high.
`Cc1ccc(-c2nc3cc(Cl)cc(Cl)c3o2)cc1NC(=O)c1ccc2c(c1)OCCO2`: the inhibition was 24%.
In the case of `CCOc1ccccc1OCCCOc1c(C)cc(C)cc1Cl`, the inhibition was 52% (active).
As for `COc1cc(/C=c2\sc3nc4c(C)c(C)ccc4n3c2=O)cc(OC)c1O`, the inhibition was 58% (active).
`O=c1[nH]c(O)c(/C=C2\C=Nc3ccccc32)[nH]1`: the inhibition was 0%.
`Fc1ccc(Br)cc1SCCc1ccccn1`: the inhibition is 0%.
For the compound `COC(=O)c1ccc(NC(=O)c2ccc3c(c2)C(=O)N(c2ccc([N+](=O)[O-])cc2)C3=O)cc1`, the inhibition was 52% (active).
As for `Cc1cc(/C=C2\C(=O)NC(=O)N(c3ccc(Br)cc3)C2=O)c(C)n1-c1cccnc1`, the inhibition is 2%.
On to `S=C(Nc1ccc2nccnc2c1)Nc1cccc2ccccc12`, for which the inhibition is 27%.
For `O=C(CSc1nc2ccc([N+](=O)[O-])cc2s1)c1ccc(Cl)cc1`, the inhibition was 11%.
As for `CN1CCN(/N=C/c2ccc([N+](=O)[O-])s2)CC1`, the inhibition was 6%.
Under `Cc1csc(N/N=C/c2c(F)cccc2Cl)n1` stands 18%.
In the case of `COc1ccc(CC(=O)N/N=C/c2ccc(I)o2)cc1`, the inhibition is 0%.
Then `CCn1c(=O)sc2cccc(Cl)c21`, with 50% (active); and `CC12CN3CC(C)(CN(C1)C3c1c[nH]c3ccccc13)C2=O` (centres undefined), with 6%.
Take `CSc1nc2ccccc2n1CCOc1ccc(C)cc1`: the inhibition is 8%.
In the case of `O=C(N/N=C/c1ccc(O)c(O)c1)c1ccc(Br)cc1`, the inhibition is 41%.
On to `CS(=O)(=O)N(CC(=O)NCCSc1ccc(Cl)cc1)c1ccc(Br)cc1`, for which the inhibition was 8%.
Consider `O=C1S/C(=C/c2ccc(Br)cc2)C(=O)N1c1ccccc1`, for which the inhibition was 0%.
Then `CC(C)c1ccccc1OCCCCN1CCCCC1`, with 8%; and `O=C(Nc1cccc(NC(=O)C(Cl)(Cl)Cl)c1)c1ccc(Cl)cc1Cl`, with 13%.
With `Nc1ccc(C2=Nc3cccc4cccc(c34)N2)cc1`, the inhibition is 56% (active).
For the compound `O=C(N/N=C/c1ccncc1)c1cccc(I)c1`, the inhibition is 0%.
Turning to `O=C1NC(=S)S/C1=C/c1ccc(Cl)cc1`, the inhibition was 10%.
As for `COC(=O)c1c(NC(=O)c2c(F)c(F)c(F)c(F)c2F)sc2c1CCCCC2`, the inhibition is 26%.
Under `O=C1NC(=O)N(c2ccccc2)C(=O)/C1=C\c1ccc(-c2ccc([N+](=O)[O-])cc2)o1` stands 7%.
In the case of `Cc1cc(C)cc(NC(=O)Cc2ccccc2)c1`, the inhibition is 3%.
Regarding `Cc1ccc(NC(=O)c2c(NC(=O)C(F)(F)F)sc3c2CCCCC3)c(C)c1`, the inhibition is 23%.
For the compound `COc1ccc(/C=N/NC(=O)c2cc(-c3ccc(Cl)cc3)n[nH]2)cc1`, the inhibition is 14%.
Turning to `Oc1ccc2c(c1)C1CCCCC1(N1CCCCC1)O2` (centres undefined), the inhibition was 0%.

Usually inhibition stands for the change of the read-out against control, counted positive when it falls.
